TWEAK Fn14 block = inhibitors of TWEAK-Fn14 signaling, primary screen, luciferase reporter cells, uHTS. inhibition, % at 10 µM. TWEAK-stimulated Fn14 reporter cells, luciferase luminescence, 8 h. AID 1159606, 2016. 2% of 360,000 active; in the data active means inhibition above about 50%
LGR2 inh = inhibitors of bursicon-induced LGR2 CRE-luciferase signal, primary screen, cell-based, HEK293, CRE-luciferase reporter, bursicon stimulation; Drosophila bursicon receptor LGR2 (rickets); bursicon-stimulated, 4 h; inhibition, % at 9.99 µM; 0.35% of 380,000 active; AID 720647, 2013;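 active means drop in luminescence signal, shown as inhibition above about 50% in the replicate tests, limit read from the data, passing the limit was not always enough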;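 further: agonist challenge used bursicon conditioned medium at about half maximal strength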
EWS-Fli inh = EWS/Fli-driven NR0B1 reporter inhibitors, primary screen, A673 cells, NR0B1 luciferase, luminescence, MLPCN library; 0.67% of 350,000 active; AID 651661, 2012; viability-normalised; inhibition, % at 12.6 µM;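 active means mean inhibition of at least 50% after viability correction, with every replicate also passing that limit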;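 further: firefly luciferase signal divided by Alamar Blue viability fluorescence both relative to DMSO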
LMP1 NFkB inh = EBV LMP1-driven NF-kappaB luciferase reporter inhibitors, primary screen, cell-based, luminescence, single point; LMP1-induced NF-kappaB luciferase reporter cells; inhibition, % at 12.5 µM; 0.69% of 350,000 active; AID 504558, 2011; in the data active means inhibition above about 41%;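 further: 0% = neutral control wells and 100% = reference inhibitor control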
PAX8 reporter = inhibitors of PAX8-driven TPO luciferase reporter, primary screen, RMG-I cells, single concentration | SteadyGlo, 24 h | inhibition, % at 12.6 µM | 1.2% of 360,000 active;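 active means mean replicate inhibition at least 60% with every replicate also reaching 60%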;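 further: luciferase light reporting Pax8 driven TPO promoter activity; plate controls were median of neutral control wells for no effect and mitoxantrone controls for full effect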
TROY NFkB inh = inhibitors of TROY-driven NF-kB signaling, primary screen, Q293 LMP1-TROYcd cells, NF-kB luciferase, uHTS; AID 1347056, 2019; inhibition, % at 10 µM; Q293 LMP1-TROYcd NF-kB luciferase reporter, 4 h; 0.98% of 360,000 active;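 active means compounds whose plate-normalised and pattern-corrected inhibition of the luciferase reporter signal at the single screening dose is 50% or more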
Numbers without * were called inactive. In the library only some 3.2% were active in any assay of this set; here they are far more common.

Results for COC1CC2C=C(C)C=CC=CC(=O)NC(c3ccccc3)CC=CCCC(O)CC(=O)C2=C1O (centres undefined) ?
TWEAK Fn14 block: 60*; LGR2 inh: 22; EWS-Fli inh: 55*; PAX8 reporter: 116*; TROY NFkB inh: 50

What do the screens show for `CC=Cc1ccc2n(c1=O)C[C@@H]1[C@@H](CO)[C@H](C(=O)O)[C@H]2N1S(=O)(=O)c1ccccc1C` (mixture of isomers)?
LGR2 inh: 9; EWS-Fli inh: -3; PAX8 reporter: -6

Results for COC(=O)[C@H]1[C@H](CO)[C@H]2Cn3c(ccc(-c4ccc(OC)cc4)c3=O)[C@@H]1N2C(=O)c1ccccc1F ?
LGR2 inh: -4; EWS-Fli inh: 4; PAX8 reporter: -2

Results for O=[N+]([O-])c1ccc(N(CCO)CCO)c2c1no[n+]2[O-] ?
TWEAK Fn14 block: 20; LGR2 inh: inconclusive; EWS-Fli inh: 20; LMP1 NFkB inh: 27; PAX8 reporter: 109*; TROY NFkB inh: 9

How did C=C1C(=O)O[C@@H]2C[C@@H](C)[C@@H]3C4OC4C(=O)[C@@]3(C)[C@@H](O)[C@H]12 (some centres undefined) do in these assays?
TWEAK Fn14 block: 97*; LGR2 inh: 85*; EWS-Fli inh: 73*; LMP1 NFkB inh: 100*; PAX8 reporter: 104*; TROY NFkB inh: 15

How did COCCCn1c(-c2ccc(OC)cc2)cc(C(=O)NC2CCCCCCC2)c1C do in these assays?
TWEAK Fn14 block: 64*; LGR2 inh: 22; EWS-Fli inh: 23; LMP1 NFkB inh: 3; PAX8 reporter: 24; TROY NFkB inh: 9

Results for C[C@H]1CCC[C@H](O)CCCCCc2cc(O)cc(O)c2C(=O)O1 ?
TWEAK Fn14 block: 31; LGR2 inh: 0; EWS-Fli inh: -7; LMP1 NFkB inh: -7; PAX8 reporter: 1; TROY NFkB inh: 10

Results for CC(C)CNC(=O)c1c(N)n(Cc2ccc3c(c2)OCO3)c2nc3ccccc3nc12 ?
TWEAK Fn14 block: 27; LMP1 NFkB inh: -1; PAX8 reporter: -28; TROY NFkB inh: 63*

What do the screens show for `CC1=CC2OC3CC4OC(=O)C=CC=CC(=O)OCCC(C)C(O)C(=O)OCC2(CC1)C4(C)C31CO1` (centres undefined)?
TWEAK Fn14 block: 101*; EWS-Fli inh: 19; LMP1 NFkB inh: 82*; PAX8 reporter: 102*; TROY NFkB inh: 85*

How did COC1/C=C/C=C(\C)Cc2cc(O)c(Cl)c(c2)N(C)C(=O)CC(OC(=O)C(C)C)C2(C)OC2C(C)C2CC1(O)NC(=O)O2 (centres undefined) do in these assays?
TWEAK Fn14 block: 20; LGR2 inh: -10; EWS-Fli inh: 41; LMP1 NFkB inh: 13; PAX8 reporter: 76*; TROY NFkB inh: 5

Results for CC=Cc1ccc2n(c1=O)C[C@H]1[C@H](CO)[C@@H](C(=O)O)[C@@H]2N1S(=O)(=O)c1ccccc1F (mixture of isomers) ?
LGR2 inh: -16; EWS-Fli inh: -13; PAX8 reporter: 2

What do the screens show for `COc1cccc(-n2c(C)nc3ccccc3c2=O)c1`?
TWEAK Fn14 block: 67*; LMP1 NFkB inh: -2; PAX8 reporter: 0; TROY NFkB inh: -19

How did CN1CCC2(CC1)c1ccccc1-c1ccccc12 do in these assays?
TWEAK Fn14 block: 18; EWS-Fli inh: 1; LMP1 NFkB inh: 4; PAX8 reporter: 3; TROY NFkB inh: 5

What do the screens show for `O=C(Cc1ccccn1)N1CCCCN2[C@H](C1)[C@H](c1ccc(-c3ccccc3)cc1)[C@@H]2CO`?
LGR2 inh: 13; EWS-Fli inh: -6; PAX8 reporter: -11

Results for C/C=C/c1ccc(C2[C@@H]3CN(C(=O)CN(C)C)C[C@H]2N3)cc1 (some centres undefined) ?
LGR2 inh: 12; EWS-Fli inh: -2; PAX8 reporter: -18

Results for O=C(Cc1ccncc1)N1CCCCN2[C@H](CO)[C@H](c3ccc(C#Cc4ccccc4F)cc3)[C@H]2C1 ?
LGR2 inh: 0; EWS-Fli inh: 1; PAX8 reporter: -7

Results for COC(=O)C1=C(c2ccc(OCc3ccccc3)cc2)C[C@@H]2CC[C@H]1N2C(=O)NCc1ccc(C(C)(C)C)cc1 ?
TWEAK Fn14 block: 18; LGR2 inh: 14; EWS-Fli inh: 30; LMP1 NFkB inh: -23; PAX8 reporter: 86*; TROY NFkB inh: 3
